D1 potentiator – human D1 dopamine receptor positive modulation. HEK293 TREx D1 cells, calcium flux, dopamine EC20 potentiation. potentiation, % at 10 µM. 360,000 compounds, 0.036% hits; in the data active = potentiation above about 30%
DRD3 antagonist – D3 dopamine receptor (human) antagonism. 360,000 compounds, 2.5% hits. max response, negative = inhibition, %. D3R cells, DiscoveRx beta-arrestin luminescence, antagonist mode; stronger effect = lower value. AID 652054; in the data active = max response below about -50%; inconclusive = no clear call, values can overlap the other calls
Target sequence (P35462 whole entry, looked up): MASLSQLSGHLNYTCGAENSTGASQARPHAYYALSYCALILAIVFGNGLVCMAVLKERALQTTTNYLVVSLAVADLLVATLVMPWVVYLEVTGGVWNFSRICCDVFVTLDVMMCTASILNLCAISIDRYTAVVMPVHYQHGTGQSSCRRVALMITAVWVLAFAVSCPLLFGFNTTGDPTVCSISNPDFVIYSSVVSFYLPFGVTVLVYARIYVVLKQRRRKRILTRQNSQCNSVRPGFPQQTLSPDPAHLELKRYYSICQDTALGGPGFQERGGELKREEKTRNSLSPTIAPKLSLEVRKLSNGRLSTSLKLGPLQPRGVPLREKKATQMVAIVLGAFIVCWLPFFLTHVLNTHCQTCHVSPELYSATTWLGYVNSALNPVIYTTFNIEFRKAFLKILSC
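Cells expressing the human receptor were seeded at 1500 cells/well, incubated overnight at 37 degrees C in 5% CO2, then exposed to library compounds with dopamine controls for 90 minutes at 37 degrees C before luminescent detection.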
D1 antag – human D1 dopamine receptor antagonism; P21728; HEK293 TREx D1 cells, calcium flux, dopamine EC80; stronger effect = lower value; activity change, negative = inhibition, % at 10 µM; 360,000 compounds, 3.2% hits; AID 504652; in the data active = activity change below about -30%
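Allosteric or orthosteric antagonism assessed as attenuation of the calcium response to EC80 dopamine, added 180 s after compound, in induced HEK293 Trex D1 cells loaded with no-wash calcium dye.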
D3 ag – activates the human D3 dopamine receptor; D3R DiscoveRx beta-arrestin cells, luminescence, 90 min; AID 652048; 410,000 compounds, 0.58% hits; P35462; max activation, %; in the data active = max activation above about 30%
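Agonist-mode cell screen: cells plated at 1500/well and incubated overnight at 37 °C, then exposed to library compounds for 90 min at 37 °C. Detection reagent was added for 30–60 min at room temperature, and luminescence was read.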
D1 agonist – agonists of human D1 dopamine receptor; P21728; HEK293 T-REx D1 cells, calcium flux, agonist mode; activation, % at 2 µM; 360,000 compounds, 1% hits; AID 504660; in the data active = activation above about 30%
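Inducible HEK293 T-REx D1 cells, force-coupled to calcium signalling, were plated at 4000 cells/well with tetracycline and held overnight at 30 C. After no-wash calcium dye loading, compound-evoked calcium rise over 180 s flagged agonists.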
Numbers stand for hits; n = inactive; u = inconclusive; x = no result given. In the library only some 6.1% were active in any assay of this set; here they are far more common.

SMILES	D1 potentiator	DRD3 antagonist	D1 antag	D3 ag	D1 agonist
CCC(C(=O)Nc1ccccc1F)n1nc(C)c2c(C)n(-c3ccccc3)nc2c1=O (stereo not given)	n	n	n	n	n
CCOC(=O)c1c(CSc2ccccc2)n(C)c2cc(Br)c(OCC(O)CNC(CO)(CO)CO)cc12 (stereo not given)	n	n	-47	n	n
N#C/C(=C(/O)COC(=O)c1ccc(Cl)c(S(=O)(=O)N2CCOCC2)c1)c1nc2ccccc2[nH]1	n	n	n	n	n
CCN1CCc2c(sc(NC(=O)Nc3ccc(Cl)c(Cl)c3)c2C(N)=O)C1	n	n	n	n	418
COc1cc(CNc2ccc3[nH]c(=O)[nH]c3c2)ccc1OCc1ccc(F)cc1	n	n	n	n	n
CCOC(=O)n1cnc2nc(N)nc(SC)c21	x	n	x	n	x
Cc1ccnc(NS(=O)(=O)c2ccc(NS(=O)(=O)c3cc(Cl)ccc3Cl)cc2)n1	n	n	n	n	n
O=C(NCc1ccc(F)cc1)C1CCCN(c2nc3ccsc3c(=O)s2)C1 (stereo not given)	n	u	n	n	n
COc1ccc(NC(=O)CSc2nnc(Cc3cccn3C)n2-c2ccc(C)cc2)cc1OC	n	n	-39	30	n
Cn1c(=O)oc2cc(S(=O)(=O)N3CCCc4ccccc43)ccc21	x	n	n	n	n
CC(C)(C)NC(=O)Cn1nnc(-c2ccc(OCc3c(F)cccc3Cl)cc2)n1	n	n	-32	n	n
OC(c1ccccc1)c1nc(-c2cccc(F)c2)cs1 (stereo not given)	x	-55	x	n	x
CCSc1ncc(Cl)c(C(=O)Nc2ccccc2OC)n1	n	n	n	n	n
COC(=O)c1cccc(CN2C(=O)SC(Nc3ccc(C)cc3)C2=O)c1 (stereo not given)	n	n	n	n	n
CCOc1ccccc1C(=O)N[C@H](C(=O)Nc1nc2c(s1)CCCC2)C(C)C	n	-74	n	n	n
COc1ccc(C)cc1NC(=O)c1ccc(NS(=O)(=O)c2cccs2)cc1	n	n	n	n	n
O=C(O)CC(CNS(=O)(=O)c1ccccc1)c1ccccc1 (stereo not given)	n	n	-33	n	n
COC(=O)[C@]1(Cc2ccccc2)N[C@H](CN(C)C(=O)NC(C)C)[C@@H]2C(=O)N(Cc3ccccc3)C(=O)[C@@H]21	x	n	x	n	x
Oc1ccc(/C=N/N(c2ccccc2)c2ccccc2)cc1O	n	n	-38	n	n
Cc1cccc(C)c1-n1nnnc1C1(C)CCC(=O)N1CCCn1ccnc1 (stereo not given)	x	n	x	n	x
CCCNC(=O)c1cc(C2CCCN(S(=O)(=O)c3cccs3)C2)on1 (stereo not given)	x	n	x	n	x
Cc1cccc(N2CCN(CC(O)COc3ccc(Cl)cc3)CC2)c1 (stereo not given)	n	-80.2	n	n	n
CCc1nn(CCCC(=O)N2CCN(c3cc(Cl)ccc3C)CC2)c(=O)c2cc3occc3n12	n	x	n	n	n
Cc1cccc(C(=O)NC2CC3CCCC(C2)N3C(=O)Nc2ccccc2)c1 (stereo not given)	n	n	n	n	n
O=C(NC(c1ccccc1)c1ccc2ccccc2n1)C1CCN(Cc2ccc(Cl)c(Cl)c2)CC1 (stereo not given)	x	-124	x	n	x
SMILES	D1 potentiator	DRD3 antagonist	D1 antag	D3 ag	D1 agonist
N#Cc1ccc(-c2cccs2)nc1SCC(=O)Nc1cccc(C(F)(F)F)c1	n	x	n	n	n
CC(NCC(O)COc1ccccc1)C1COc2ccccc2O1 (stereo not given)	n	-85.4	n	n	n
CCOC(=O)[C@]12CCCC=C1N(CCc1ccc(OC)c(OC)c1)C(=O)[C@H](CC(=O)NCCc1ccccc1OC)C2	x	n	x	n	x
OC(C#CCN1CCCCC1)c1ccccc1 (stereo not given)	n	-51	n	n	n
CCN1CCN(C(CNS(=O)(=O)c2ccccc2)c2ccccc2)CC1 (stereo not given)	n	n	n	n	n
COc1ccc2[nH]c3c(=O)n(CCCCC(=O)N4CCC(C(N)=O)CC4)c(=S)[nH]c3c2c1	n	n	-35.6	n	n
CC(=O)Nc1nonc1-c1nnc(SCC(=O)Nc2cc(C)cc(C)c2)n1C	n	x	n	n	n
COc1ccc(C(O)c2ncc(-c3ccccc3F)[nH]2)cc1 (stereo not given)	x	n	x	n	x
CN1CCN(c2ccc(CNC(=O)c3ccc(-c4ccc(F)c(F)c4)c4ccoc34)cc2)CC1	x	-66.5	x	n	x
COc1ccc(OC)c(NC(=O)COC(=O)c2ccc(S(=O)(=O)N3CCOCC3)cc2)c1	n	u	-51	n	n
